Molecules are shown by their SMILES. This is part of a sample that, as a whole, favours compounds with a hit. Of some 83,000 tested, about 20% had one in any assay.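 Single-dose data. Exposure time 48 hours. Values below 10 considered active.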 Unmarked numbers belong to inactive results. Active and inactive are the calls of the source.

This passage reports growth results from PubChem BioAssay (NCI).

The test system of the experiment is HL-60(TB) leukemia. In words: NCI-60 one-dose screen, 48 h (100 = growth as untreated, 0 = no growth, -100 = all killed). As to conditions: 10 µM unless noted.
Take `COC(=O)C1(C)COP(=O)(Nc2ccc(OC)cc2)OC1` (stereo not given): the growth was 94.7%.
Regarding `O=C(O)c1ccccc1NCc1ccco1`, the growth is 102%.
To `CC1(C)CCCC2=C1C(=O)N(SC(Cl)(Cl)Cl)C2=O` belongs 76.1%.
Then `C#CC(O)c1ccccc1` (stereo not given), with 108%; and `C=CC[N+](C)(C)C`, with 107%; and `CC(C)C[C@H](NC(=O)Cn1cccc(CNC(=O)c2ccccc2)c1=O)B(O)O`, with -51.3% (active).
To `OC(c1ccccc1)c1nnc(SCc2ccccc2)n1Cc1ccccc1` (stereo not given) belongs 112%.
`O=C(O)CN1C(=O)C=CC1=O`: the growth is 96.9%.
Regarding `O=C(NNC(=O)c1nc2cc(F)ccc2n2cccc12)c1cnccn1`, the growth is 17.8%.
Then `Nc1ncn([C@@H]2O[C@H](CO)[C@@H](O)C2(F)F)c(=O)n1`, with 25.2%; and `CNCCCn1c2c(c3ccc(F)cc3c1=O)C(=O)c1cc(OC)cnc1-2`, with -16.7% (active).
Then `O=C1CC(c2ccccc2)Cc2nc3ccc(Cl)cc3cc21` (stereo not given), with -20.7% (active); and `Cc1cc(O)cc2c1[C@H]1CC[C@]3(C)[C@@H](O)CC[C@H]3[C@@H]1C=C2`, with 70.6%; and `O=C(O)c1ccc(NC(=O)c2cccc(Nc3ccnc(C(F)(F)F)c3)c2)cc1`, with 94.1%.
To `COc1cc2ncnc(Nc3cccc(Cl)c3F)c2cc1OC(=O)N1CCN(C)C[C@H]1C` belongs 102%; to `CS(=O)(=O)c1ccc(-c2[nH]c3ccc(F)cc3c2/C=N/NC(N)=S)cc1`, -50.2% (active).
`CC(=O)c1cc2ccccc2o1`: the growth was 102%.
To `COc1ccc(-c2[nH]c(=S)n(C(CC3(C)NCC(=O)N3n3c(-c4ccccc4)cc(C)nc3=S)c3ccc(OC)cc3)c(=O)c2Br)cc1` (stereo not given) belongs 59.6%; to `CCOc1cccc(C2CC(=O)Nc3cc4c(cc32)OCO4)c1` (stereo not given), 90.7%; to `O=[N+]([O-])c1cc(F)c2cccnc2c1O`, 72.9%.
Then `COc1ccc(-c2c(-c3cc(OC)c(OC)c(OC)c3)noc2N)cc1`, with 12.5%; and `CCCCCCCCCCCCCCCCCC1=NC(C)(CO)CO1` (stereo not given), with 87.2%.
To `C[C@]12CC[C@@H]3c4ccc(OS(=O)(=O)O)cc4CC[C@H]3[C@@H]1CC[C@@H]2NS(=O)(=O)c1ccc(-c2ccccc2)cc1` belongs 43.9%.
In the case of `C/C=C(/C(=O)NC(N)=O)C(C)C`, the growth is 91%.
As to `O=C(NNc1nc(Cl)nc(N2CCN(C(c3ccccc3)c3ccccc3)CC2)n1)c1ccccc1`, the growth was -22.5% (active).
